Consider 23 compounds from PubChem BioAssay (NCATS).

The structures appear in SMILES notation. Results filed as inconclusive are left out. Activity calls are given as the source filed them. The call rests on the fitted dose curve; in most records, active means well fitted curve in the direction sought with a large enough effect; inconclusive means small, poorly fitted or top-dose-only effect, or another doubt; inactive means no such curve, though single readings can be large; an effect the other way counts as inactive or inconclusive.

Chain of Rap guanine nucleotide exchange factor 3 (Homo sapiens) (O95398 whole entry, looked up): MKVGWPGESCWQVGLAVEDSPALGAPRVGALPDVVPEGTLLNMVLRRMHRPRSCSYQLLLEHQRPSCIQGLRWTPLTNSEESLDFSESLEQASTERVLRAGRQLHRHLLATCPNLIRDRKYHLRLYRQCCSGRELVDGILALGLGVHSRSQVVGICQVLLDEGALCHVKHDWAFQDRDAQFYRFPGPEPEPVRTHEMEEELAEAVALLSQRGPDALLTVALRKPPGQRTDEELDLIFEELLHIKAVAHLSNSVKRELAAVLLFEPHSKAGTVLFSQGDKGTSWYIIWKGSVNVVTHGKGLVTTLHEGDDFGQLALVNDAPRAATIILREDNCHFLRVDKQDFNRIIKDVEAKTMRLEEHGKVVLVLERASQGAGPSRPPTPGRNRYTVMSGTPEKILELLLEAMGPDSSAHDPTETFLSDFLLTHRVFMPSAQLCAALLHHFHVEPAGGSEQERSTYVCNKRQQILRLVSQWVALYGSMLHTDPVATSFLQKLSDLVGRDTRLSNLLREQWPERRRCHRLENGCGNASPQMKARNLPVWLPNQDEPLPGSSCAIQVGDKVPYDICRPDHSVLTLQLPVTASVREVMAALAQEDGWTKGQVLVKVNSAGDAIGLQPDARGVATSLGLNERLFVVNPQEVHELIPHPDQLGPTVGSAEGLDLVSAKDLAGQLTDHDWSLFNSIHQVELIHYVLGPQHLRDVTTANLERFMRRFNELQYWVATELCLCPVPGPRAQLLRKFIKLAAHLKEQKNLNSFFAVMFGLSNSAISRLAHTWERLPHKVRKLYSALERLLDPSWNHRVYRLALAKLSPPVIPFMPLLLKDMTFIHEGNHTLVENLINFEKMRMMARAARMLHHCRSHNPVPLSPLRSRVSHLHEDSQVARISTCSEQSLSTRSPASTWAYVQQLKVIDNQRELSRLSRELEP

The first assay concerns the target Rap guanine nucleotide exchange factor 3 (Homo sapiens) (UniProt O95398). Description: Counterscreen qHTS for antagonist of cAMP-regulated guanine nucleotide exchange factor 3 (EPAC1) (AID 1645888).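 Further: fluorescence loss as bound BODIPY-GDP is released from Rap1B; % of control where 0% means no effect.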 Conditions: Rap1B-BODIPY-GDP nucleotide exchange, fluorescence; series mostly up to 154 µM; activity change, negative = inhibition: at the top concentration. In a few lines:
(§1)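 Rap1B–BODIPY-GDP (250 nM) with 50 uM GDP; compounds pin-transferred to 9.74 nM–152 uM final (activator) or from 7.32 nM upwards (inhibitor). Fluorescence Ex/Em 480/540 nm read at 5 and 30 min, then after adding cAMP or buffer, at room temperature.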
For the compound `COc1ccccc1CN(C)C(=O)C(c1ccccc1)c1ccccc1`, the “activity change, negative = inhibition” value was 9.06% (inactive). `Cc1ccc(-c2nc3ccc(C)cn3c2Cc2cccc(F)c2)cc1`: the “activity change, negative = inhibition” value was -6.42% (inactive). Take `COc1ccc(Cl)cc1NC(=O)COC(=O)c1cc(NS(=O)(=O)c2cccs2)ccc1O`: the “activity change, negative = inhibition” value was 13.7% (inactive). Consider `Clc1ccc(OCCn2c(-c3ccco3)nc3ccccc32)cc1`, for which the “activity change, negative = inhibition” value is 3.69% (inactive). As to `COc1ccc(CNc2ncnc3onc(-c4ccc(F)cc4)c23)cc1`, the “activity change, negative = inhibition” value is 12.9% (inactive). Regarding `Cc1csc2nc(-c3cccc(NC(=O)c4cccc(F)c4)c3)cn12`, the “activity change, negative = inhibition” value is -15.4% (inactive).

`N#C/C(=C\c1ccc(-c2ccccc2C(=O)O)o1)c1nc2ccccc2[nH]1`: the “activity change, negative = inhibition” value was 32.3% (inactive).

Consider `CCOc1cc2c(cc1/C=C/c1noc(C)c1[N+](=O)[O-])OC(C)C2` (centres undefined), for which the activity change, negative = inhibition is -13.8% [at 30.8 µM] (inactive). As for `Cc1cc(C)c2c(CN3CCCC3)cc(=O)oc2c1`, the “activity change, negative = inhibition” value was 3.84% (inactive). On the same count and under the same terms, next, `Cc1ccc(SCC(=O)Nc2ccccc2N2CCOCC2)cc1`: -13.6% (inactive); `N/C(CSc1nc(-c2ccccc2)c(-c2ccccc2)o1)=N\O`: -15.4% (inactive). Still for that read-out and setting: the value for `O=C1NNC(c2ccccc2)=N/C1=C\c1ccccc1Cl` was 4.26% (inactive); that for `Nc1nc(CSc2ccc(Cl)cc2)nc(N2CCCCC2)n1` was 1.73% (inactive); that for `CCn1c(SCC(=O)c2ccc(O)c(O)c2)nnc1-c1ccccc1OC` was 19.3% (inactive). Turning to `O=C(Cn1c(=O)c2ccccc2n(CC(=O)Nc2ccc(Cl)cc2)c1=O)NCCc1ccccc1`, the “activity change, negative = inhibition” value is -8.91% (inactive). With `O=[N+]([O-])c1cccc(S(=O)(=O)Nc2cccc(-c3ccc(N4CCCC4)nn3)c2)c1`, the “activity change, negative = inhibition” value was 18.6% (inactive).

Consider `COc1cccc2cc(/C(=N/O)c3ccccc3)oc12`, for which the “activity change, negative = inhibition” value was -6% (inactive). Still for that read-out and setting: next, `C#Cc1ccc([C@H]2C=C(C(=O)NCc3ccccc3)O[C@@H](OCC)[C@@H]2CCCO)cc1`: -2.77% (inactive). On the same count and under the same terms, next, `Cc1ccccc1C1(O)c2ccccc2-c2ccccc21`: -20.1% (inactive); `O=C(c1ccccc1Cc1ccccc1)N1CCN(S(=O)(=O)c2ccccc2Br)CC1`: -16.8% (inactive); `CCOC(=O)Nc1cc2c(c(N)n1)N=C(c1ccccc1)CN2`: 9.46% (inactive).

Another assay has the same target. Description: Counterscreen qHTS for agonist of cAMP-regulated guanine nucleotide exchange factor 3 (EPAC1) (AID 1645889). Further: nearly all actives have a fitted effect of over 40% in size. Further: potency means the concentration at half of the fitted maximal effect. On activation: % of control where 0% means no effect. Conditions: EPAC1 Rap1B-BODIPY-GDP exchange, fluorescence; series mostly up to 154 µM; activation: at the top concentration. In short, it runs like this:
as §1
For `Cc1cccc2sc(N(Cc3cccnc3)C(=O)c3cccs3)nc12`, the Potency is 25.1 µM (active). With `CC(C)C(NC(=O)C1CC(=O)N(Cc2ccccc2)C1)c1nc2ccccc2[nH]1` (centres undefined), the “activation” value was -4.59% (inactive). Turning to `Cc1ccc(SCC(=O)Nc2ccccc2N2CCOCC2)cc1`, the “activation” value is 14.5% (inactive).
